Compound activity from PubChem.
Gli-Sufu block: blocks Gli-Sufu signaling in a luciferase reporter; 340,000 compounds, 0.74% hits; inhibition, % at 5 µM; Sufu-KO-LIGHT fibroblasts, Gli luciferase reporter luminescence;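 active = inhibition above about 55%, limit read from the data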
Jurkat NFkB inh: lowers PMA/ionomycin-induced NF-kB signal in Jurkat cells; PMA/ionomycin-induced NF-kB luciferase reporter, luminescence; inhibition, % at 4 µM; 330,000 compounds, 0.53% hits; AID 435003; in the data active = inhibition above about 50%
KLF5 inh: inhibitors of KLF5 expression | DLD-1 KLF5 promoter-luciferase reporter, luminescence | inhibition, % at 5 µM | 290,000 compounds, 0.23% hits;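 active = inhibition above a per-plate limit of that plate's mean compound inhibition plus 3 SD, cut at about 60% in these data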;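 also: higher means less KLF5 promoter-driven luciferase light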
697 NFkB inh: lowers PMA/ionomycin-induced NF-kB signal in 697 B cells. 697 B-cell NF-kB luciferase reporter, 16 h. inhibition, % at 4 µM. 330,000 compounds, 0.33% hits. AID 435022; in the data active = inhibition above about 35%
aSyn UTR inh: MLPCN primary screen, SNCA 5' untranslated region; alpha-synuclein 5'UTR reporter, inhibitor activity; inhibition, % (tested at 7.5 µM); 300,000 compounds, 0.82% hits; in the data active = inhibition above about 60%;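 also: H4 neuroglioblastoma cells stably carrying SNCA 5'UTR luciferase fusion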
Mdm2-MdmX inh: inhibitors of human Mdm2/MdmX interaction; 330,000 compounds, 3% hits; AID 485346; inhibition, % at 8 µM; SaOS-2 split-luciferase Mdm2/MdmX complementation, luminescence;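 active = inhibition of at least 50% at 8 µM in the primary screen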
Target sequence (O15151 whole entry, looked up): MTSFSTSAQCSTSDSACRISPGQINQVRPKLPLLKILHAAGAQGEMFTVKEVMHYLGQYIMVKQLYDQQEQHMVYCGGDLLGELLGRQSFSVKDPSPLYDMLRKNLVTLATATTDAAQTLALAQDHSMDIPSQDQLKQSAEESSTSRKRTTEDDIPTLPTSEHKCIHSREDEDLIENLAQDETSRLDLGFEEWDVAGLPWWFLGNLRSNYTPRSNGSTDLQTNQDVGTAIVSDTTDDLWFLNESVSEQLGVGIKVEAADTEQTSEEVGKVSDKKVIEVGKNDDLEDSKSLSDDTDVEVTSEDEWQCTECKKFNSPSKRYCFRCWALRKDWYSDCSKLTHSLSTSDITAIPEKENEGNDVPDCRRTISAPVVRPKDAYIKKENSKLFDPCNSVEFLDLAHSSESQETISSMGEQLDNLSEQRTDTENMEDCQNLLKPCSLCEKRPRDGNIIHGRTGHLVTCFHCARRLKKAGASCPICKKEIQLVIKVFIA
Target sequence (Q00987 whole entry, looked up): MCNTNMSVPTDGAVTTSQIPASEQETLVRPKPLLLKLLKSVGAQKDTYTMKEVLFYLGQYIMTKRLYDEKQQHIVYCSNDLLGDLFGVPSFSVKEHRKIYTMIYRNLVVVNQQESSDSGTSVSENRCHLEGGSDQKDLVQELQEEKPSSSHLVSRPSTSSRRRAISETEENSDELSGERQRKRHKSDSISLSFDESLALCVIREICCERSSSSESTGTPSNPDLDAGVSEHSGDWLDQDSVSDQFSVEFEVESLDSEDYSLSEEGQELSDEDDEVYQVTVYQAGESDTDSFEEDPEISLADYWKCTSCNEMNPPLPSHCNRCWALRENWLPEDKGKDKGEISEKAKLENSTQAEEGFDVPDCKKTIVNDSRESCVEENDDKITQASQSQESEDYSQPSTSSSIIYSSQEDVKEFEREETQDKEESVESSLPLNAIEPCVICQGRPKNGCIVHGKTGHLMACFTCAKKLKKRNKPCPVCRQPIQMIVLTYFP
A number is an active result; - = inactive; . = no result shown. This is a sample that favours compounds with a hit; in the whole collection about 4.1% have one here.

SMILES	Gli-Sufu block	Jurkat NFkB inh	KLF5 inh	697 NFkB inh	aSyn UTR inh	Mdm2-MdmX inh
COc1ccc(Sc2cc(C(F)(F)F)nc(-c3ccccn3)n2)cc1	-	-	-	-	-	-
CCCCCCCNC(=O)C1CC(=O)N(C)C(=Nc2ccc(OC)cc2)S1 (stereo not given)	-	-	-	-	-	-
Cc1ccc2nc(-c3cc(N)cc(N)c3)oc2c1	-	-	-	-	62.5	-
O=C(Nc1cc(Oc2ccccc2)cc([N+](=O)[O-])c1)C12CC3CC(C1)CC(n1cnc(Cl)n1)(C3)C2	-	-	-	-	-	-
CCOc1ccc(C2=Nn3c(nnc3-c3ccc(OC)cc3)SC2)cc1	-	.	-	.	84.3	.
CN(C)CCNCCCNc1c2ccccc2nc2cccc([N+](=O)[O-])c12	62	.	.	.	.	.
N#CCc1nn(Cc2ccc(F)cc2)c(=O)c2ccccc12	-	-	-	-	-	-
CN(c1ccccc1)c1ccc(/C=C/[N+](=O)[O-])cc1	-	.	-	.	-	.
CCOC(=O)N1CCN(c2ccnc3cc(Cl)ccc23)CC1	-	-	-	-	-	-
O=C(Nc1ccccn1)c1ccc(-c2ccccc2)cc1	-	-	-	-	63.3	-
CC(=O)Nc1ccc(C#Cc2ccc(NC(C)=O)cc2)cc1	-	-	-	-	74	-
Cc1ccc(N2C(=O)c3ccccc3C2O)nc1 (stereo not given)	.	.	-	.	72.7	.
Cc1cn(CC(=O)NCCN2CCOCC2)c(=O)[nH]c1=O	-	.	.	.	.	.
CN(C)CCNc1ccc(CO)c2sc3ccc(O)cc3c(=O)c12	76.7	.	.	.	.	.
c1ccc(Sc2ccccc2CN2CCCC2)cc1	-	-	.	-	84.6	-
CC1CC(C)CN(S(=O)(=O)c2ccc3oc(=O)ccc3c2)C1 (stereo not given)	-	-	-	-	-	-
Cc1nc(SCCC(=O)O)c2cc(-c3ccccc3)sc2n1	-	-	-	-	67	-
O=c1c2ccc([N+](=O)[O-])c3cccc(c32)c2nc3ccccc3n12	.	-	-	-	79.0	-
CCN(CC(=O)Nc1c(F)cccc1F)C(=O)/C=C/c1ccc(S(=O)(=O)N2CCCCCC2)cc1	-	-	.	-	78.4	-
CC(C)c1ccccc1NC(=O)COC(=O)CCN1C(=O)/C(=C\C=C\c2ccccc2)SC1=S	-	-	-	-	73	-
S=C(NN=C(c1ccccc1)c1ccccn1)N(Cc1ccccn1)Cc1ccccn1	69.0	.	.	.	.	.
COc1ccccc1NC(=S)NN=C(C)c1ccccn1	85.0	.	.	.	.	.
CC1(C)Cc2ccccc2C(/C(=N\Nc2cccc(Cl)c2)C(N)=O)=N1	-	-	-	-	-	-
C/C(=N\N=C(N)N)c1cc(Cl)ccc1Cl	-	-	-	-	65	-
CN(Cc1cccc2cnccc12)C(=O)c1cc(COc2ccc(F)cc2F)on1	-	-	-	-	-	-
SMILES	Gli-Sufu block	Jurkat NFkB inh	KLF5 inh	697 NFkB inh	aSyn UTR inh	Mdm2-MdmX inh
Cc1ccc(C(=O)OC(C)C(=O)c2cc(C)c(C)cc2C)o1 (stereo not given)	-	-	-	-	-	-
Cc1cc2nc3ccc(=[N+](C)C)cc-3sc2cc1N	-	.	-	.	91	.
Clc1ccccc1N1CCN(Cc2c[nH]c3ccccc23)CC1	-	-	.	-	64.1	-
CCOc1ccc(-c2cnc3ccccc3n2)cc1	-	-	-	-	92	-
O=C(NC(=O)c1ccccc1)Nc1ccccc1	.	-	-	-	71.8	-
O=S(=O)(c1ccc(N2CCC(c3ccc(Cl)cc3)=N2)cc1)N(CCO)CCO	-	-	-	-	-	-
Cc1ccc(SCC(=O)NC(=O)Nc2ccc3c(c2)OCCO3)cc1C	-	-	-	-	-	-
CCC(=O)N(Cc1ccc(S(N)(=O)=O)cc1)C1CC(=O)N(c2ccccc2)C1=O (stereo not given)	-	-	-	-	-	-
O=C(COC(=O)CCN1C(=O)/C(=C\C=C\c2ccccc2)SC1=S)Nc1ccc(Br)cc1	-	-	-	-	65	-
O=C(Nc1ccccn1)c1cc(-c2cccnc2)nc2ccc(Br)cc12	-	-	-	-	62.1	-
CN=c1scc(-c2ccc(F)cc2)n1/N=C/c1ccc(O)c(O)c1	58.2	-	-	-	.	-
Cc1cccc(-c2nnc3n2N=C(c2ccccc2)CS3)c1	-	-	-	-	63.0	-
CC(C)CNc1nc(N)c([N+](=O)[O-])c(NCc2ccccc2)n1	-	-	-	-	77.0	-
CC(=NNC(=S)N(Cc1ccccn1)Cc1ccccn1)c1cnccn1	89.8	.	.	.	.	.
Nc1nc(Nc2ccccc2)nc(NCc2ccccc2)c1[N+](=O)[O-]	-	-	-	-	84.2	-
CN(C)CCC(=O)C(Cc1ccccc1)c1ccccc1 (stereo not given)	-	-	.	-	99	-
CC(OC(=O)Cc1c[nH]c2ccccc12)C(=O)Nc1ccc(S(N)(=O)=O)cc1 (stereo not given)	-	-	.	-	-	-
C=CCn1c[n+](CC(=O)c2ccc(Br)s2)c2ccccc21	-	-	-	-	-	-
CC(C)(C)c1ccc(Oc2ccc(NC(=O)c3ccccc3C(=O)O)cn2)cc1	-	-	-	-	86	-
COc1ccc(Br)cc1C(=O)Nc1cccc(-c2nnc(-c3ccco3)o2)c1	71	-	-	-	-	-
CN(C)c1nc(=NCc2ccco2)ss1	-	.	-	.	-	.
Cc1cc2ccccn2c1C(=O)c1ccc(Cl)c([N+](=O)[O-])c1	-	-	-	-	-	-
Cc1ccc(OCc2nnc(-c3ccc(Cl)cc3)o2)cc1	-	-	.	-	-	-
O=[N+]([O-])C1C(c2ccccc2)=NOC1c1ccccc1O (stereo not given)	-	-	-	-	-	-
COc1ccc(S(=O)(=O)N(C)C)cc1NC(=O)c1ccc(OCC(=O)N2CCOCC2)c(OC)c1	-	-	.	-	-	-
SMILES	Gli-Sufu block	Jurkat NFkB inh	KLF5 inh	697 NFkB inh	aSyn UTR inh	Mdm2-MdmX inh
COc1ccc2c(Cl)c(C(=O)NN3CCN(C)CC3)sc2c1	-	-	-	-	-	-
COc1ccc(N(C(=O)CCl)C(C(=O)NCCc2ccccc2)c2cccs2)cc1Cl (stereo not given)	96	.	-	.	-	.
CC(=NNC(=S)Nc1cccc(C)c1)c1ccccn1	82.0	.	.	.	.	.
Cc1cc2c(=Cc3ccc(N(C)C)cc3)c3ccccc3n2[n+]1C	83	.	.	.	.	.
CC1CN(c2ccc([N+](=O)[O-])c(NCCOc3ccc(Cl)cc3)c2)CC(C)N1 (stereo not given)	-	-	-	-	104.2	-
CCN(C(=O)COC(=O)c1cc(-c2ccc3cc(OC)ccc3c2)nc2ccccc12)C1CCS(=O)(=O)C1 (stereo not given)	.	-	-	-	67.5	-
CCOC(=O)/C(C#N)=C/Nc1ccccc1OC(F)(F)F	-	-	-	-	-	-
CC(=O)Nc1ccc(NC2=C/C(=N/S(=O)(=O)c3cccs3)c3ccccc3C2=O)cc1	-	-	-	-	82.6	-
COc1cccc(CN2C(=O)C3(C(C#N)=C(N)OC4=C3C(=O)CCC4)c3ccccc32)c1 (stereo not given)	-	-	-	-	62.7	-
Cc1onc(-c2ccccc2)c1C(=O)Nc1ccccc1N1CCOCC1	-	-	-	-	-	-
